# Source: PubChem
# In the library only some 2.3% were active in any assay of this set; here they are far more common.
# KKLEB cytotox: cytotoxicity in KKLEB CF airway cells, primary screen, cytotoxicity control for CF NF-kB inhibitor project, cell-based, uHTS, fluorescence assay plates | KKLEB CF airway cells viability, ATPlite luminescence, overnight; stronger effect = lower value; cells stimulated with P. aeruginosa culture filtrate | activity change (cytotoxicity), % at 5 µM | 360,000 tested, 0.36% active | AID 602141, 2011;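 active means corrected activity change at or below -50% at 5 µM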
# CF NFkB block: inhibitors of PAF-induced NF-kB signaling, primary screen, cell-based, GFP fluorescence, uHTS. AID 588850, 2011. inhibition, % at 5 µM. 360,000 tested, 0.86% active. KKLEB NF-kB-GFP reporter, GFP fluorescence overnight;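 active means at least 50% inhibition at 5 µM, scaled per plate between neutral and stimulator controls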;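 further: PAF is a Pseudomonas aeruginosa culture filtrate used as stimulus; plate controls were PAF-stimulated DMSO wells for no effect and unstimulated DMSO wells for full effect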
# LGR2 inh: inhibitors of bursicon-induced LGR2 CRE-luciferase signal, primary screen, cell-based, HEK293, CRE-luciferase reporter, bursicon stimulation. bursicon-stimulated, 4 h. inhibition, % at 9.99 µM. 380,000 tested, 0.35% active. AID 720647, 2013;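 active means drop in luminescence signal, shown as inhibition above about 50% in the replicate tests, limit read from the data, passing the limit was not always enough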;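 further: agonist challenge used bursicon conditioned medium at about half maximal strength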
# hiPSC survival: enhancers of single-cell hiPSC survival, primary screen, ATPlite luminescence; 100% = ROCK inhibitor wells, 0% = DMSO; survival enhancement, % at 20 µM; 360,000 tested, 0.044% active; AID 602274, 2012; in the data active means survival enhancement above about 18%;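 further: cells exposed to compounds for 16 hours before the ATP read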
# HIF-2a inh: HIF-2a reporter inhibitors, primary screen, luminescence, 786-0 RCC cells; 786-0 RCC cells HIF-2a reporter, luciferase luminescence, overnight; inhibition, % at 18.8 µM; 360,000 tested, 0.72% active; AID 624352, 2012;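 active means inhibition of the luminescence signal of 40% or more relative to plate controls, in a single-dose primary screen at 18.75 µM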
# TWEAK Fn14 block: inhibitors of TWEAK-Fn14 signaling, primary screen, luciferase reporter cells, uHTS; TWEAK-stimulated Fn14 reporter cells, luciferase luminescence, 8 h; AID 1159606, 2016; 360,000 tested, 2% active; inhibition, % at 10 µM; in the data active means inhibition above about 50%
# Numbers without * were called inactive; ? = inconclusive; · = no result given.
SMILES,KKLEB cytotox,CF NFkB block,LGR2 inh,hiPSC survival,HIF-2a inh,TWEAK Fn14 block
COc1ccc(S(=O)(=O)Nc2ccc3c(c2)C(=O)N([C@@H](C)CO)C[C@H](C)[C@H](CN(C)C(=O)CCCN(C)C)OCCCC[C@H](C)O3)cc1,·,·,7,·,·,·
Cc1sc2ncnc(Sc3nnnn3-c3ccccc3)c2c1C,-54*,80*,66*,0,24,101*
COCCCNC(=O)C1CCC(=O)N1Cc1ccccc1Cl (configuration not stated),1,-7,-11,2,4,85*
CC(=O)Nc1ccc(NC(=O)c2ccc3sc([C@H]4C[C@H](O)[C@@H](CO)O4)nc3c2)cc1,-3,7,-8,-1,5,12
O=C(CC1Oc2ccccc2NC1=O)NCc1ccccc1 (configuration not stated),-6,22,2,2,-7,-12
O=C1C(C=Nc2ccccc2O)=C(O)c2ccccc21,-5,-4,65*,-1,-202,44
C[C@H](CO)N1C[C@H](C)[C@H](CN(C)CC2CCOCC2)Oc2ncc(C#Cc3ccccc3)cc2C1=O,·,·,7,·,·,·
CCOc1ccc2nc(NC(=O)c3ccco3)sc2c1,-3,-13,?,-1,-85,59*
O=C1C(Cl)=C(NCCc2ccccc2)C(=O)c2ccccc21,4,42,-23,0,-57,2
CC1=Nc2ccccc2/C1=C/c1nc(-c2ccc(C)s2)oc1O,-3,10,10,0,8,10
CCCCNC(=O)C1(C)CCN1C(=O)c1cc(-c2cccs2)oc1C (configuration not stated),-19,26,?,0,29,78*
COc1ccc(-n2cnc3cc(NCc4ccccn4)ccc32)cc1,-2,8,-37,-1,-63,4
O=c1c2ccccc2nc(-c2ccco2)n1CCc1ccc(O)cc1,6,-17,8,0,21,64*
COc1ccc(S(=O)(=O)NCCSCc2ccco2)cc1,9,1,24,3,19,72*
C[C@H]1CN([C@@H](C)CO)C(=O)c2cc(C3=CCCCC3)cnc2O[C@@H]1CN(C)C(=O)C1CCOCC1,·,·,6,·,·,·
CCNC(=S)NNC(=O)Cn1c(=O)c2c(ncn2CCOC)n(Cc2ccccc2)c1=O,2,10,8,0,15,93*
CC[N+](C)(CC)CCOC(=O)C(O)(c1ccccc1)C1CCCCC1 (configuration not stated),6,54*,14,1,29,1
C[C@H](CO)N1C[C@H](C)[C@H](CN(C)C(=O)CN(C)C)Oc2cc(C3=CCCC3)ccc2S1(=O)=O,·,·,4,·,·,·
COc1ccc(C(=O)O/N=C(\N)c2ccc(OC)c(OC)c2)c(OC)c1,11,-9,·,0,-116,-6
O=C(NC(=S)Nc1nc2ccccc2s1)c1cccs1,-56*,-12,6,-5,-232,29
CCC(C)n1nnc2c(=O)oc3ccccc3c21 (configuration not stated),3,10,-1,-1,18,0
CC(=O)c1cccc(Nc2nc(-c3cccc([N+](=O)[O-])c3)cs2)c1,4,-48,·,0,-196,39
O=S(=O)(c1cccc2cnccc12)N1CCNCC1,-25,44,27,27*,28,-11
O=C1C(F)=CC(COC(c2ccccc2)(c2ccccc2)c2ccccc2)OC1n1cc(F)c(=O)[nH]c1=O (configuration not stated),-82*,90*,27*,-3,87*,109*
CC(C)C(=O)Nc1nc2cc3c(cc2s1)OCCO3,-12,-9,24,0,-137,44
O=C(O)CSc1ncnc2scc(-c3ccc(Br)cc3)c12,0,13,-1,1,6,11
Cc1ccc2c(c1)-c1nc3ccccc3cc1C2=NC1CCCCC1,8,-20,·,-1,-242,37
C[C@H]1CN([C@@H](C)CO)C(=O)Cc2cc(NC(=O)Nc3ccc(F)cc3)ccc2O[C@@H]1CN(C)CC1CCCCC1,·,·,15,·,·,·
